Laboratory results as given in PubChem BioAssay (Tox21).
Inconclusive results are not listed. Active and inactive are the calls of the source. Unless noted, the call rests on the fitted dose curve; in most records, active means well fitted curve in the direction sought with a large enough effect in the repeat runs; inconclusive means weak or mixed curves; inactive means no such curve, though single readings can be large; an effect the other way counts as inactive or inconclusive.

Tests used:
[1] = qHTS assay to identify small molecule that activate the aryl hydrocarbon receptor (AhR) signaling pathway - cell viability counter screen (AID 743086);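 further: HepG2 liver cells carrying the AhR DRE luciferase reporter; series mostly up to about 70 µM; nearly all actives have a fitted effect of over 45% in size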
Method in brief: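 HepG2-AhR-luc (HG2L7.5c1) cells, 4000/well, treated 24 h at 37 C with compound; viability measured as CellTiter-Fluor fluorescence after 30 min in the same wells as the luciferase read.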

[2] = target: Peroxisome proliferator-activated receptor gamma (Homo sapiens) (UniProt P37231); test: qHTS assay to identify small molecule agonists of the peroxisome proliferator-activated receptor gamma (PPARg) signaling pathway (AID 743094; active means well fitted activation curve with a large enough effect in the signal ratio in the repeat runs, not every such curve was filed as active; the % refers to the signal ratio)
Method in brief: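 GeneBLAzer PPARg UAS-bla HEK293H cells carrying a stably integrated beta-lactamase reporter were pre-incubated 5 h at 37C, then exposed to compounds in DMSO for 17 h at 37C; LiveBLAzer B/G FRET substrate was added for 1 h at room temperature and fluorescence read.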

[3] = qHTS assay to identify small molecule antagonists of the peroxisome proliferator-activated receptor gamma (PPARg) signaling pathway - cell viability counter screen (AID 743194); further: nearly all actives have a fitted effect of over 55% in size
Method in brief: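 Cytotoxicity counter screen in PPARg-bla HEK293H cells, same wells as reporter assay. Compounds plus 50 nM rosiglitazone (final) for 17 h at 37 C, then viability read by CellTiter-Glo luminescence.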

[4] = qHTS assay for small molecule agonists of the antioxidant response element (ARE) signaling pathway (AID 743202; active means well fitted activation curve with a large enough effect in the signal ratio in the repeat runs, not every such curve was filed as active; the % refers to the signal ratio)
Method in brief: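 Agonist mode reporter screen: HepG2 cells with ARE-controlled beta-lactamase are incubated with test compounds for 16 h at 37 C, and beta-lactamase activity is measured as fluorescence of cleaved B/G FRET substrate.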

[5] = qHTS assay for small molecule agonists of the antioxidant response element (ARE) signaling pathway - cell viability counter screen (AID 743203; calls by dose curve; further: nearly all actives have a fitted effect of over 55% in size)
Method in brief: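 CellSensor ARE-bla HepG2 cells, 2,000 per well, rested 5 hrs at 37C/5% CO2, then exposed to compound in DMSO for 16 hrs; viability read as CellTiter-Glo luminescence after 30 min at room temperature, in the reporter wells.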

[6] = qHTS assay for small molecule activators of the heat shock response signaling pathway - cell viability counter screen (AID 743209); further: nearly all actives have a fitted effect of over 50% in size
Method in brief: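 CellSensor HSE-bla HeLa cells, plated overnight at 37 C/5% CO2, were exposed to compounds in DMSO for 5 h at 37 C. Viability was then read in the same wells by CellTiter-Glo luminescence after 30 min at room temperature.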

[7] = target: Peroxisome proliferator-activated receptor delta (Homo sapiens) (UniProt Q03181); test: qHTS assay to identify small molecule agonists of the peroxisome proliferator-activated receptor delta (PPARd) signaling pathway (AID 743212; calls by dose curve)
Method in brief: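 Quantitative high-throughput agonist screen in a HEK293H beta-lactamase reporter line under UAS control. Compounds in DMSO, at 37 C. Fluorescence read after 2 h with FRET substrate at room temperature.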

[8] = qHTS assay to identify small molecule antagonists of the peroxisome proliferator-activated receptor delta (PPARd) signaling pathway - cell viability counter screen (AID 743213); further: nearly all actives have a fitted effect of over 50% in size
Method in brief: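 Cytotoxicity counter screen: CellTiter-Glo luminescence read 30 min after addition, in the same wells as the reporter assay. There, PPARd UAS-bla HEK293H cells (3000/well) were treated 17 h at 37 C with compound and 300 nM L165041.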

[9] = target: Peroxisome proliferator-activated receptor delta (Homo sapiens) (UniProt Q03181); test: qHTS assay to identify small molecule antagonists of the peroxisome proliferator-activated receptor delta (PPARd) signaling pathway (AID 743215; active means well fitted inhibition curve with a large enough effect in the signal ratio in the repeat runs, not every such curve was filed as active; the % refers to the signal ratio;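 further: cells stimulated with agonist L165041 at 300 nM final during compound exposure; series mostly up to about 62 µM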)
Method in brief: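 PPARd UAS-bla HEK293H cells were pre-incubated 5 h at 37 C, then given test compounds in DMSO plus agonist L165041 (300 nM final). After 17 h at 37 C, beta-lactamase FRET substrate was added; fluorescence read after 2 h at room temperature.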

[10] = qHTS assay to identify small molecule agonists of the farnesoid-X-receptor (FXR) signaling pathway - cell viability counter screen (AID 743218); further: nearly all actives have a fitted effect of over 45% in size
Method in brief: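 FXR-UAS-bla HEK 293T cells, plated 5 h at 37 C, were exposed to compounds for 16 h at 37 C. CellTiter-Glo was then added to the same wells as the bla readout; luminescence read after 30 min at room temperature.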

[11] = target: Vitamin D3 receptor (Homo sapiens) (UniProt P11473); test: qHTS assay to identify small molecule agonists of the vitamin D receptor (VDR) signaling pathway (AID 743222; calls by dose curve)
Method in brief: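 VDR-bla cells were plated 4 h at 37C/5% CO2, then exposed to compounds in DMSO for 16 h. After LiveBLAzer B/G FRET substrate addition and 2 h at room temperature, beta-lactamase reporter fluorescence was read.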

[12] = target: Vitamin D3 receptor (Homo sapiens) (UniProt P11473); test: qHTS assay to identify small molecule antagonists of the vitamin D receptor (VDR) signaling pathway (AID 743223; active means well fitted inhibition curve with a large enough effect in the signal ratio in the repeat runs, not every such curve was filed as active; the % refers to the signal ratio)
Method in brief: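 VDR-bla cells were plated, incubated 4 h at 37C, then given compound and 1alpha,25-dihydroxyvitamin D3 (3 nM final). After 16 h at 37C, LiveBLAzer B/G FRET substrate was added for 2 h at room temperature and fluorescence read.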

[13] = qHTS assay to identify small molecule agonists of the vitamin D receptor (VDR) signaling pathway - cell viability counter screen (AID 743224); further: series mostly up to about 63 µM; nearly all actives have a fitted effect of over 50% in size
Method in brief: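 VDR-bla cells were preincubated 4 h at 37C/5% CO2, then exposed to compounds for 16 h. After the 2 h room-temperature bla FRET read, CellTiter-Glo was added to the same wells and luminescence read after 30 min.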

[14] = target: Peroxisome proliferator-activated receptor gamma (Homo sapiens) (UniProt P37231); test: qHTS assay to identify small molecule antagonists of the peroxisome proliferator-activated receptor gamma (PPARg) signaling pathway (AID 743191; calls by dose curve; further: series mostly up to about 63 µM; nearly all actives have a fitted effect of over 30% in size)
Method in brief: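 GeneBLAzer PPARg UAS-bla HEK293H cells, 5 h post-plating, exposed to compounds 17 h at 37C. LiveBLAzer B/G FRET substrate added for 1 h at room temperature; beta-lactamase reporter read by fluorescence intensity.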

[15] = qHTS assay for small molecule activators of the heat shock response signaling pathway (AID 743210; active means well fitted activation curve with a large enough effect in the signal ratio in the repeat runs, with a control signal flat, not every such curve was filed as active; the % refers to the signal ratio;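 further: HeLa cells with beta-lactamase reporter driven by heat shock elements; series mostly up to about 63 µM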)
Method in brief: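 Quantitative high-throughput format using an engineered HeLa line in which heat shock response elements drive beta-lactamase; after 5 h with compound, cells received a B/G FRET substrate and fluorescence was read.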

[16] = qHTS assay to identify small molecule agonists of the peroxisome proliferator-activated receptor delta (PPARd) signaling pathway - cell viability counter screen (AID 743211); further: nearly all actives have a fitted effect of over 55% in size
Method in brief: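 PPARd-bla HEK293H cells (UAS-beta-lactamase reporter) were treated with compounds for 17 h at 37 C. Viability was then read in the same wells by CellTiter-Glo luminescence after 30 min at room temperature.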

[17] = target: Bile acid receptor (Homo sapiens) (UniProt Q96RI1); test: qHTS assay to identify small molecule antagonists of the farnesoid-X-receptor (FXR) signaling pathway (AID 743217; active means well fitted inhibition curve with a large enough effect in the signal ratio in the repeat runs, not every such curve was filed as active; the % refers to the signal ratio)
Method in brief: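 FXR-UAS-bla HEK 293T cells pre-incubated 5 h at 37 °C, then exposed to compounds with chenodeoxycholic acid (50 uM final) for 16 h at 37 °C. Beta-lactamase reporter read by LiveBLAzer B/G FRET substrate fluorescence after 2 h at room temperature.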

[18] = target: Bile acid receptor (Homo sapiens) (UniProt Q96RI1); test: qHTS assay to identify small molecule agonists of the farnesoid-X-receptor (FXR) signaling pathway (AID 743220; active means well fitted activation curve with a large enough effect in the signal ratio in the repeat runs, not every such curve was filed as active; the % refers to the signal ratio)
Method in brief: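 Beta-lactamase reporter under UAS control in GeneBLAzer FXR HEK 293T cells (5000/well) measured with LiveBLAzer FRET substrate after 2 h at room temperature. Compound exposure lasted 16 h at 37C.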

[19] = qHTS assay to identify small molecule antagonists of the farnesoid-X-receptor (FXR) signaling pathway - cell viability counter screen (AID 743221; active means well fitted cell-killing curve with a large enough effect in the repeat runs, not every such curve was filed as active; further: nearly all actives have a fitted effect of over 50% in size)
Method in brief: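 FXR-UAS-bla HEK 293T cells were treated with test compounds plus chenodeoxycholic acid (50 uM final) for 16 h at 37 C. Cell viability in the same wells was then read as CellTiter-Glo luminescence after 30 min at room temperature.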
On the % scale 0 is the no-effect control and ±100 the full control effect.

Chain of Vitamin D3 receptor (Homo sapiens) (P11473 whole entry, looked up): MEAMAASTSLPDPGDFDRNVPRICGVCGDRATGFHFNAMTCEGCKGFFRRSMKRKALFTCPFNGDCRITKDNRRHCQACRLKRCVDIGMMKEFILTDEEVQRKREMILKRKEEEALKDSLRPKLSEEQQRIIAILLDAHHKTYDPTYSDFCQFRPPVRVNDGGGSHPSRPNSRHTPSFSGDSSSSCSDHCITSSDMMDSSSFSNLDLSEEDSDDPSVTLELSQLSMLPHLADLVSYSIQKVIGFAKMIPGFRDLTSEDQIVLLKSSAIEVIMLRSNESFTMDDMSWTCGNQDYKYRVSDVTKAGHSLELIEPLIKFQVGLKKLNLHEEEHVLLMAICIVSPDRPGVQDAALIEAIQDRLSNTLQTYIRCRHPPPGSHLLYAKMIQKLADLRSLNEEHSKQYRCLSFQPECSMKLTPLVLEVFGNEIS
Chain of Bile acid receptor (Homo sapiens) (Q96RI1 whole entry, looked up): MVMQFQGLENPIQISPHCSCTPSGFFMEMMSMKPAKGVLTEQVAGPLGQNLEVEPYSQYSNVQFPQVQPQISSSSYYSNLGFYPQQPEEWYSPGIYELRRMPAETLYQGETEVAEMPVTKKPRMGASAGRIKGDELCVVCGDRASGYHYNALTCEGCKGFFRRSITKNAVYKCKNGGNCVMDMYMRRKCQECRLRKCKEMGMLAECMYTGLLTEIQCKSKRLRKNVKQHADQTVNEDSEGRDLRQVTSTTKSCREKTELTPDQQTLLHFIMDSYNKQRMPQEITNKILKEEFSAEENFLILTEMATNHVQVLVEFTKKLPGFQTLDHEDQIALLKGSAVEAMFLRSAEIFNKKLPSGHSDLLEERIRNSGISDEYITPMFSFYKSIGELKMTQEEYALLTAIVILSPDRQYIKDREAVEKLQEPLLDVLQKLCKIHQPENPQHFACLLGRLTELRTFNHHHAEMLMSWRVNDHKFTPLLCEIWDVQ
Chain of Peroxisome proliferator-activated receptor delta (Homo sapiens) (Q03181 whole entry, looked up): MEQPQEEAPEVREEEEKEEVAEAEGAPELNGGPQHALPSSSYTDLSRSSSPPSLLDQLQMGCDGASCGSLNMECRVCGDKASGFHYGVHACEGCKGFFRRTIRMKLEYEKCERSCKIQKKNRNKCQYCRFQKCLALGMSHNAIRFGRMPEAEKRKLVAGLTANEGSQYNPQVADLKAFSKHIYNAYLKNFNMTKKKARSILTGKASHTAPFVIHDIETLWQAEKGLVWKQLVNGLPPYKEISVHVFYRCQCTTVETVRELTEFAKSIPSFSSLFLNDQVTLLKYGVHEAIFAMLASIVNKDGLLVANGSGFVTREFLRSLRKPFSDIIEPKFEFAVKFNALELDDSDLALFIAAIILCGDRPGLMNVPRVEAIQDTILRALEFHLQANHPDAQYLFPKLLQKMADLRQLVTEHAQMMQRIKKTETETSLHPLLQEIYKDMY
Chain of Peroxisome proliferator-activated receptor gamma (Homo sapiens) (P37231 whole entry, looked up): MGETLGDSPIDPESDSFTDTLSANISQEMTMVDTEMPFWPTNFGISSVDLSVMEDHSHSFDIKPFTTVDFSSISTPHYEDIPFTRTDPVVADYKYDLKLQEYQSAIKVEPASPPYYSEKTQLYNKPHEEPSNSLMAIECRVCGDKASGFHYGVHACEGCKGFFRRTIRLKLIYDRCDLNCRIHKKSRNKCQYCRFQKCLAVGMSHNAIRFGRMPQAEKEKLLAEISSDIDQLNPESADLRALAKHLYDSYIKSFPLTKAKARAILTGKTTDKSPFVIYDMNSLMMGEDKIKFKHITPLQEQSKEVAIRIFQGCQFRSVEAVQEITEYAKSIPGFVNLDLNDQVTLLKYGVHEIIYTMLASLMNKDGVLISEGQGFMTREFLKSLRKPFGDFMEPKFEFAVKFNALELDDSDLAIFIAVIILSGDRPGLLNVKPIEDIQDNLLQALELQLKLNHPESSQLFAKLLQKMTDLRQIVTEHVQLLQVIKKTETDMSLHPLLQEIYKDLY

C[C@@H]1NC(=O)[C@@H](N)CNC(=O)[C@H](C2CCNC(N)=N2)NC(=O)/C(=C/NC(N)=O)NC(=O)[C@H](CNC(=O)C[C@@H](N)CCCN)NC1=O (some centres undefined)
inactive: outcome [1] | outcome [2] | activity change, negative = cytotoxicity [3] 14.8% [at 0.55 µM] | activation [4] 11.7% [at 0.756 µM] | viability change, negative = cytotoxic [5] 6.23% [at 0.756 µM] | activity change, negative = cytotoxicity [6] -24.2% [at 0.55 µM] | activation [7] 1.73% [at 0.55 µM] | viability change, negative = cytotoxic [8] 5.77% [at 0.575 µM] | ratio activity, negative = inhibition [9] 1.43% [at 0.575 µM] | viability change, negative = cytotoxic [10] -0.66% [at 0.55 µM] | activation [11] 3.13% [at 0.554 µM] | activity change, negative = inhibition [12] 8.64% [at 0.628 µM] | activity change, negative = cytotoxicity [13] -2.65% [at 0.55 µM]

O=S(=O)(O)CC(O)CCl (centres undefined)
inactive: outcome [1] | outcome [2] | outcome [14] | outcome [3] | Potency [4] | outcome [5] | outcome [15] | outcome [16] | outcome [7] | outcome [8] | outcome [17] | outcome [10] | outcome [18] | outcome [19] | outcome [12] | outcome [13]

CC[C@@]1(c2ccccc2)NC(=O)N(C)C1=O
inactive: outcome [1] | outcome [2] | outcome [14] | outcome [3] | Potency [4] | outcome [5] | Potency [6] | outcome [16] | outcome [7] | outcome [8] | outcome [17] | outcome [10] | outcome [18] | outcome [19] | outcome [11] | outcome [13]

CC(=O)Oc1ccc(C(C)=O)cc1
inactive: outcome [1] | outcome [2] | outcome [14] | outcome [3] | Potency [4] | outcome [5] | outcome [15] | outcome [16] | outcome [7] | outcome [9] | outcome [17] | outcome [18] | outcome [19] | outcome [13]

CCOC(=O)CC(C(C)=O)C(C)=O
inactive: outcome [1] | outcome [2] | outcome [3] | Potency [4] | outcome [5] | Potency [6] | outcome [16] | outcome [7] | outcome [8] | outcome [9] | outcome [10] | outcome [19] | outcome [11] | outcome [13]

N=C(N)N1CCc2ccccc2C1
inactive: outcome [1] | outcome [2] | ratio activity, negative = inhibition [14] -11.9% [at 5.95 µM] | activity change, negative = cytotoxicity [3] 0.134% [at 5.95 µM] | activation [4] -8.74% [at 8.36 µM] | viability change, negative = cytotoxic [5] -8.38% [at 8.36 µM] | activity change, negative = cytotoxicity [16] 3.73% [at 5.95 µM] | activation [7] 2.47% [at 5.95 µM] | viability change, negative = cytotoxic [8] -9.71% [at 6.26 µM] | ratio activity, negative = inhibition [9] -18.7% [at 6.26 µM] | viability change, negative = cytotoxic [10] 5.62% [at 5.95 µM] | activity change, negative = cytotoxicity [19] -6.73% [at 5.95 µM] | activation [11] 4.08% [at 6.01 µM] | activity change, negative = cytotoxicity [13] -1.18% [at 5.95 µM]

CCC(C)c1nccnc1OC (centres undefined)
inactive: outcome [1] | outcome [2] | outcome [14] | outcome [3] | Potency [4] | outcome [5] | outcome [16] | outcome [7] | outcome [9] | outcome [17] | outcome [10] | outcome [18] | outcome [19] | outcome [11] | outcome [12] | outcome [13]

CCN1CCN(C(=O)N[C@@H](C(=O)N[C@@H]2C(=O)N3[C@@H]2SC(C)(C)[C@H]3C(=O)O)c2ccccc2)C(=O)C1=O
inactive: outcome [1] | outcome [2] | outcome [14] | Potency [4] | outcome [5] | Potency [6] | outcome [15] | outcome [16] | outcome [7] | outcome [8] | outcome [9] | outcome [17] | outcome [10] | outcome [19] | outcome [11] | outcome [12]
